Laboratory results reported in PubChem BioAssay AID1159580 (chemical genetic matrix, 2015).
Values joined by “and” are separate entries in the source; they are usually repeats but may differ in a detail not shown here. Equal values may be shown once. Among all 5,500 compounds or so, about 2,000 (36%) were called active. Another 18% or so got no clear call; they are omitted. No stated cut-off is given here; in the data, active means normalized growth mostly below about 0.91 (no sharp cut-off); inconclusive means no clear call, values can overlap the other calls; inactive means mostly above about 0.92. The list shows a part of the results. Some compounds were tested as several samples or in several runs, with calls that do not always agree.

Experiment: chemical genetic growth profiling, strain panel (AID 1159580);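 further: tested at 20 µM; growth read once vehicle control cultures reached saturation at 30 °C; 1 = growth at the plate median or of vehicle wells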
Conditions: S. cerevisiae deletion strains, growth OD

What does the source list for `C=CCCCCCCCCC(=O)O`?
normalized growth (locus YAL021C, strain ccr4, stronger effect = lower value): 0.996 (inactive) and 1 (inactive); normalized growth (locus YAL026C, strain drs2, stronger effect = lower value): 0.984 (inactive) and 0.932 (inactive); normalized growth (locus YAL030W, strain snc1, stronger effect = lower value): 0.973 (inactive) and 0.992 (inactive); normalized growth (locus YBL061C, strain skt5, stronger effect = lower value): 0.968 (inactive) and 1 (inactive); normalized growth (locus YBR009C, strain hhf1, stronger effect = lower value): 0.977 (inactive) and 0.983 (inactive); normalized growth (locus YBR023C, strain chs3, stronger effect = lower value): 0.977 (inactive) and 0.985 (inactive); normalized growth (locus YBR171W, strain sec66, stronger effect = lower value): 0.983 (inactive) and 0.976 (inactive); normalized growth (locus YBR231C, strain swc5, stronger effect = lower value): 0.989 (inactive) and 1.01 (inactive); normalized growth (locus YBR279W, strain paf1, stronger effect = lower value): 0.975 (inactive) and 0.985 (inactive); normalized growth (locus YCL011C, strain gbp2, stronger effect = lower value): 0.978 (inactive) and 0.989 (inactive); normalized growth (locus YCL016C, strain dcc1, stronger effect = lower value): 0.988 (inactive) and 0.992 (inactive); normalized growth (locus YCL061C, strain MRC1, stronger effect = lower value): 0.99 (inactive) and 0.991 (inactive); normalized growth (locus YCL069W, strain vba3, stronger effect = lower value): 0.989 (inactive) and 0.991 (inactive); normalized growth (locus YCR088W, strain abp1, stronger effect = lower value): 0.978 (inactive) and 1 (inactive); normalized growth (locus YDL005C, strain med2, stronger effect = lower value): 0.962 (inactive) and 1 (inactive); normalized growth (locus YDL040C, strain nat1, stronger effect = lower value): 0.974 (inactive) and 0.994 (inactive); normalized growth (locus YDR001C, strain nth1, stronger effect = lower value): 0.978 (inactive) and 1 (inactive); normalized growth (locus YDR069C, strain doa4, stronger effect = lower value): 0.984 (inactive) and 0.997 (inactive); normalized growth (locus YDR137W, strain rgp1, stronger effect = lower value): 0.988 (inactive) and 0.986 (inactive); normalized growth (locus YDR159W, strain sac3, stronger effect = lower value): 1 (inactive) and 1.06 (inactive); normalized growth (locus YDR195W, strain ref2): 1 (inactive) and 1.09 (inactive); normalized growth (locus YDR297W, strain sur2, stronger effect = lower value): 0.978 (inactive) and 0.998 (inactive); normalized growth (locus YDR334W, strain swr1, stronger effect = lower value): 0.988 (inactive) and 0.976 (inactive); normalized growth (locus YDR335W, strain msn5, stronger effect = lower value): 0.981 (inactive) and 0.965 (inactive); normalized growth (locus YDR392W, strain spt3, stronger effect = lower value): 0.898 (inactive) and 0.647 (active); normalized growth (locus YEL003W, strain gim4, stronger effect = lower value): 0.984 (inactive) and 0.981 (inactive); normalized growth (locus YEL037C, strain rad23, stronger effect = lower value): 0.969 (inactive) and 0.972 (inactive); normalized growth (locus YEL061C, strain CIN8 (second series), stronger effect = lower value): 0.982 (inactive) and 0.992 (inactive); normalized growth (locus YER015W, strain faa2, stronger effect = lower value): 0.985 (inactive) and 0.992 (inactive); normalized growth (locus YER016W, strain bim1, stronger effect = lower value): 0.978 (inactive) and 0.985 (inactive); normalized growth (locus YER111C, strain swi4, stronger effect = lower value): 0.981 (inactive) and 1 (inactive); normalized growth (locus YER155C, strain BEM2 (second series), stronger effect = lower value): 0.977 (inactive) and 0.947 (inactive); normalized growth (locus YFR010W, strain ubp6, stronger effect = lower value): 1.02 (inactive) and 0.951 (inactive); normalized growth (locus YGL167C, strain pmr1, stronger effect = lower value): 0.961 (inactive) and 0.995 (inactive); normalized growth (locus YGL173C, strain kem1, stronger effect = lower value): 0.984 (inactive) and 0.975 (inactive); normalized growth (locus YGL227W, strain vid30, stronger effect = lower value): 0.97 (inactive) and 1 (inactive); normalized growth (locus YGL240W, strain doc1, stronger effect = lower value): 0.976 (inactive) and 0.911 (inactive); normalized growth (locus YGL253W, strain hxk2, stronger effect = lower value): 0.983 (inactive) and 0.978 (inactive); normalized growth (locus YHR013C, strain ard1, stronger effect = lower value): 1.21 [resistant] (active) and 0.965 (inactive); normalized growth (locus YHR027C, strain rpn1, stronger effect = lower value): 0.981 (inactive) and 0.971 (inactive); normalized growth (locus YHR030C, strain SLT2, stronger effect = lower value): 0.948 (inactive) and 0.105 (active); normalized growth (locus YHR079C, strain IRE1, stronger effect = lower value): 0.979 (inactive) and 0.111 (active); normalized growth (locus YHR142W, strain chs7, stronger effect = lower value): 1.01 (inactive) and 0.926 (inactive); normalized growth (locus YJL092W, strain hpr5, stronger effect = lower value): 0.979 (inactive) and 0.99 (inactive); normalized growth (locus YJL095W, strain BCK1 (second series), stronger effect = lower value): 0.98 (inactive) and 0.996 (inactive); normalized growth (locus YJL095W, strain BCK1, stronger effect = lower value): 0.974 (inactive) and 0.136 (active); normalized growth (locus YJL115W, strain asf1, stronger effect = lower value): 0.974 (inactive) and 0.969 (inactive); normalized growth (locus YJL129C, strain trk1, stronger effect = lower value): 0.984 (inactive) and 0.778 (active); normalized growth (locus YJL154C, strain vps35, stronger effect = lower value): 0.978 (inactive) and 0.995 (inactive); normalized growth (locus YJL164C, strain tpk1, stronger effect = lower value): 0.973 (inactive) and 0.929 (inactive); normalized growth (locus YJL166W, strain qcr8, stronger effect = lower value): 0.993 (inactive) and 0.959 (inactive); normalized growth (locus YJL187C, strain SWE1, stronger effect = lower value): 0.979 (inactive) and 0.99 (inactive); normalized growth (locus YJR066W, strain TOR1, stronger effect = lower value): 0.928 (inactive) and 0.0525 (active); normalized growth (locus YKL160W, strain elf1, stronger effect = lower value): 0.997 (inactive) and 0.97 (inactive); normalized growth (locus YKR026C, strain gcn3, stronger effect = lower value): 0.951 (inactive) and 0.98 (inactive); normalized growth (locus YKR091W, strain srl3, stronger effect = lower value): 0.986 (inactive) and 0.997 (inactive); normalized growth (locus YLL001W, strain dnm1, stronger effect = lower value): 0.978 (inactive) and 0.993 (inactive); normalized growth (locus YLL026W, stronger effect = lower value): 0.975 (inactive) and 0.996 (inactive); normalized growth (locus YLL041C, strain sdh2, stronger effect = lower value): 0.992 (inactive) and 0.988 (inactive); normalized growth (locus YLR027C, strain aat2, stronger effect = lower value): 0.987 (inactive) and 0.983 (inactive); normalized growth (locus YLR113W, strain HOG1, stronger effect = lower value): 1.1 (inactive) and 0.156 (active); normalized growth (locus YLR221C, strain rsa3, stronger effect = lower value): 0.984 (inactive) and 0.937 (inactive); normalized growth (locus YLR258W, strain gsy2, stronger effect = lower value): 0.981 (inactive) and 1.01 (inactive); normalized growth (locus YLR262C, strain YPT6 (second series), stronger effect = lower value): 0.978 (inactive) and 0.977 (inactive); normalized growth (locus YLR320W, strain mms22, stronger effect = lower value): 0.998 (inactive) and 0.925 (inactive); normalized growth (locus YLR342W, strain FKS1, stronger effect = lower value): 0.98 (inactive) and 0.989 (inactive); normalized growth (locus YLR357W, strain rsc2, stronger effect = lower value): 0.948 (inactive) and 0.927 (inactive); normalized growth (locus YLR370C, strain arc18, stronger effect = lower value): 0.987 (inactive) and 1 (inactive); normalized growth (locus YLR384C, strain iki3, stronger effect = lower value): 0.968 (inactive) and 0.985 (inactive); normalized growth (locus YML120C, strain ndi1, stronger effect = lower value): 0.997 (inactive) and 0.931 (inactive); normalized growth (locus YMR058W, strain fet3, stronger effect = lower value): 0.981 (inactive) and 0.952 (inactive); normalized growth (locus YMR125W, strain sto1, stronger effect = lower value): 0.938 (inactive) and 0.956 (inactive); normalized growth (locus YMR129W, stronger effect = lower value): 0.993 (inactive) and 0.997 (inactive); normalized growth (locus YMR205C, strain PFK2, stronger effect = lower value): 0.966 (inactive) and 1.04 (inactive); normalized growth (locus YMR231W, strain pep5, stronger effect = lower value): 0.97 (inactive) and 0.951 (inactive); normalized growth (locus YNL071W, strain lat1, stronger effect = lower value): 0.982 (inactive) and 0.953 (inactive); normalized growth (locus YNL183C, strain NPR1, stronger effect = lower value): 0.933 (inactive) and 0.0268 (active); normalized growth (locus YNL209W, strain ssb2, stronger effect = lower value): 0.979 (inactive) and 0.984 (inactive); normalized growth (locus YNL248C, strain rpa49, stronger effect = lower value): 1.01 (inactive) and 0.852 (active); normalized growth (locus YNL322C, strain KRE1 (second series), stronger effect = lower value): 0.981 (inactive) and 0.991 (inactive); normalized growth (locus YNR049C, strain mso1, stronger effect = lower value): 0.979 (inactive) and 0.992 (inactive); normalized growth (locus YOR001W, strain rrp6, stronger effect = lower value): 0.987 (inactive) and 0.93 (inactive); normalized growth (locus YOR070C, strain gyp1, stronger effect = lower value): 0.974 (inactive) and 0.975 (inactive); normalized growth (locus YOR080W, strain dia2, stronger effect = lower value): 0.965 (inactive) and 0.987 (inactive); normalized growth (locus YOR083W, strain WHI5, stronger effect = lower value): 1.01 (inactive) and 0.909 (inactive); normalized growth (locus YOR106W, strain vam3, stronger effect = lower value): 1.01 (inactive) and 0.925 (inactive); normalized growth (locus YOR231W, strain MKK1, stronger effect = lower value): 0.953 (inactive) and 0.105 (active); normalized growth (locus YOR265W, strain rbl2, stronger effect = lower value): 0.981 (inactive) and 0.986 (inactive); normalized growth (locus YOR270C, strain vph1, stronger effect = lower value): 1.01 (inactive) and 0.771 (active); normalized growth (locus YOR290C, strain snf2, stronger effect = lower value): 0.992 (inactive) and 0.916 (inactive); normalized growth (locus YPL051W, strain arl3, stronger effect = lower value): 0.986 (inactive) and 0.967 (inactive); normalized growth (locus YPL078C, strain atp4, stronger effect = lower value): 0.982 (inactive) and 0.88 (active); normalized growth (locus YPL106C, strain sse1, stronger effect = lower value): 0.988 (inactive) and 1.04 (inactive); normalized growth (locus YPL240C, strain hsp82, stronger effect = lower value): 0.986 (inactive) and 1 (inactive); normalized growth (locus YPL256C, strain CLN2, stronger effect = lower value): 1.01 (inactive) and 0.114 (active)
